Results on 40 compounds are retold here after PubChem BioAssay (EPA / NIEHS).

The structures appear in SMILES notation. Activity calls are given as the source filed them. The calls were made as follows: active = hit-call score of the fitted dose curve at least 0.9, where 1 is the maximum; inactive = score below 0.9.

Read-out in this assay: urokinase plasminogen activator (uPA), PLAU (gene 5328)
Briefly: BSK_KF3CT_uPA: BioMAP Diversity Plus: KF3CT Assay for urokinase plasminogen activator (uPA) Biomarker Activity (AID 2283075). To be noted: primary human keratinocytes with fibroblasts; actives raise or lower the signal. As for the experimental part: BSK_KF3CT is a cell-based, multiplexed-readout assay that uses keratinocytes and foreskin fibroblasts, a human skin primary cell co-culture, with measurements taken at 24 hours after chemical dosing in a 96-well plate.BSK_KF3CTA is an assay component measured in the BSK_KF3CT assay. It measures uPA antibody related to regulation of gene expression using ELISA technology.Data from the assay component BSK_KF3CTA was analyzed into 1 assay endpoint. This assay endpoint, BSK_KF3CTA, was analyzed with bidirectional fitting relative to DMSO as the negative control and baseline of activity. Using a type of binding reporter, gain or loss-of-signal activity can be used to understand changes in the signaling as they relate to the gene PLAU. Furthermore, this assay endpoint can be referred to as a primary readout, because this assay has produced multiple assay endpoints where this one serves a signaling function. To generalize the intended target to other relatable targets, this assay endpoint is annotated to the protease intended target family, where the subfamily is serine protease.
The levels of cell surface (or secreted, indicated by the prefix "s") biomarker endpoints were measured by ELISA. Overt cytotoxicity to cells in confluent adherent cultures (all systems other than the BT system) was assessed by measuring total protein levels using sulforhodamine B (SRB) staining in parallel cultures at the time of biomarker measurements, indicated as SRB endpoints. For proliferation assays for adherent cell types, individual cell types are cultured at sub-confluence and relative cell numbers quantified by SRB staining at time points optimized for each system (48 h: 3C and CASM3C systems; 72 h: BT and HDF3CGF systems; 96 h: SAg system). SRB was performed by staining cells with 0.1% SRB after fixation with 10% TCA and reading wells at 560 nm.Viability and proliferation of PBMC (T cells) was quantified by Alamar Blue reduction for the SAg and BT systems. For PBMC viability (referred to as PBMC Cytotoxicity within the assay endpoint names), cells were plated (75,000/well in a 96-well plate) and then chemical samples added for 1 h before addition of activators, SEB and TSST-1 (20 ng/mL final concentration each). Cells were incubated for 90 h. Then, Alamar Blue (20 uL/well) (Invitrogen, Cat DAL1100) was added for 6 h, and the plates were read with a fluorescence microplate reader at 546/580 nm (excitation/emission). For PBMC proliferation, cells were plated and activated as above but incubated for only 16 h prior to addition of Alamar Blue. Plates were read after 6 h.
As for `COC(=O)c1ccc(I)cc1S(=O)(=O)NC(=O)Nc1nc(C)nc(OC)n1`, the outcome was inactive.
Same read-out and setting: with `CCOC(=O)C(C)Oc1ccc(Oc2nc3ccc(Cl)cc3o2)cc1` (stereo not given) the entry was “inactive”.
In the case of `C[C@]12CC[C@@H]3c4ccc(O)cc4C[C@@H](CCCCCCCCCS(=O)CCCC(F)(F)C(F)(F)F)[C@H]3[C@@H]1CC[C@@H]2O` (stereo not given in full), the result was inactive.
As to `COC(=O)c1ccc(CNS(C)(=O)=O)cc1S(=O)(=O)NC(=O)Nc1nc(OC)cc(OC)n1`, the result was inactive.
With `C=CCOC(Cn1ccnc1)c1ccc(Cl)cc1Cl` (stereo not given), the outcome was inactive.
Take `S=C([S-])NCCNC(=S)[S-].[Mn+2]`: the result was inactive.
For the compound `COC(=O)c1ccccc1S(=O)(=O)NC(=O)Nc1nc(OC(F)F)cc(OC(F)F)n1`, the result was inactive.
Consider `CCCCC(CC)CN1C(=O)C2C3C=CC(C3)C2C1=O` (stereo not given), for which the outcome was inactive.
Same read-out and setting: with `CC(C)(c1ccc(O)cc1)c1ccc(O)cc1` the entry was “inactive”.
Turning to `CC1(C)C(C=C(Cl)Cl)C1C(=O)OCc1cccc(Oc2ccccc2)c1` (stereo not given), the outcome was inactive.
On to `c1ccc(Nc2ccccc2)cc1`, for which the result was inactive.
With `CSC(=O)c1cccc2nnsc12`, the outcome was inactive.
By AC50 is commonly meant the concentration giving half of the maximal activity seen. On to `CCCN(CCC)c1c([N+](=O)[O-])cc(C(F)(F)F)c(N)c1[N+](=O)[O-]`, for which the AC50 was 37.3 µM (active).
Consider `O=C(O)c1ccccc1`, for which the result was inactive.
The same measure, in the same setting: with `COC(=O)c1ccccc1C(=O)O` the entry was “inactive”; with `CC(=O)[C@H]1CC[C@H]2[C@@H]3CCC4=CC(=O)CC[C@]4(C)[C@H]3CC[C@]12C`, “inactive”.
`CC(C)CCCCCCc1ccc(O)cc1`: the AC50 was 9.65 µM (active).
As for `CCCCC(CC)COC(=O)c1ccccc1C(=O)O` (stereo not given), the outcome was inactive.
Consider `CCCCCCC(C)OC(=O)COc1nc(F)c(Cl)c(N)c1Cl` (stereo not given), for which the half-maximal activity concentration (AC50) was 20 µM (active).
Consider `CCOC(=O)C(C)Oc1ccc(Oc2cnc3cc(Cl)ccc3n2)cc1` (stereo not given), for which the result was inactive.
`O=C(Nc1ccc([N+](=O)[O-])cc1Cl)c1cc(Cl)ccc1O`: the AC50 was 0.266 µM (active).
Turning to `CCCOC(=O)c1ccc(C(=O)OCCC)nc1`, the outcome was inactive.
Still for that read-out and setting: with `CC(C)(C)[C@@H](O)[C@@H](Cc1ccc(Cl)cc1)n1cncn1` the entry was “inactive”; with `Cc1nn(C)c(Oc2ccccc2)c1C=NOCc1ccc(C(=O)OC(C)(C)C)cc1`, “inactive”; with `CN(C)C(=O)Nc1ccc(Cl)c(Cl)c1`, “inactive”.
In the case of `CCOC(=O)[C@H](C)Oc1ccc(Oc2nc3ccc(Cl)cc3o2)cc1`, the outcome was inactive.
The same measure, in the same setting: with `COC(=O)c1cccc(C)c1S(=O)(=O)NC(=O)Nc1nc(OCC(F)(F)F)nc(N(C)C)n1` the entry was “inactive”; with `C#CCOC(=O)[C@@H](C)Oc1ccc(Oc2ncc(Cl)cc2F)cc1`, “inactive”.
As to `O=C(c1ccccc1)C1CCCCC1`, the result was inactive.
Same read-out and setting: in the case of `O=C(c1ccc(O)cc1O)c1ccc(O)cc1O` it was “inactive”.
Same read-out and setting: in the case of `CCC(C)OC(=O)N1CCCCC1CCO` (stereo not given) it was “inactive”.
On the same count and under the same terms, with `CC(=O)S[C@@H]1CC2=CC(=O)CC[C@]2(C)[C@H]2CC[C@@]3(C)[C@@H](CC[C@@]34CCC(=O)O4)[C@H]12` the entry was “inactive”; with `CCCN(CCC)C(=O)SCC`, “inactive”; with `C[C@]12C[C@H](O)[C@H]3[C@@H](CCC4=CC(=O)CC[C@@]43C)[C@@H]1CC[C@@H]2C(=O)CO`, “inactive”.
On to `CCOC(=O)NCCOc1ccc(Oc2ccccc2)cc1`, for which the outcome was inactive.
For `O=C(O)C1(C(=O)Nc2ccc(Cl)cc2Cl)CC1`, the outcome was inactive.
As for `COCCO`, the result was inactive.
As for `Oc1ccc(C(c2ccc(O)cc2)C(Cl)(Cl)Cl)cc1`, the AC50 was 31.8 µM (active).
As for `CCCCOC(=O)[C@@H](C)Oc1ccc(Oc2ccc(C(F)(F)F)cn2)cc1`, the result was inactive.
On to `CCOC(=O)COc1cc(-n2ncc(C(F)(F)F)c(C)c2=O)c(F)cc1Cl`, for which the outcome was inactive.
